# aGal spleen mod: inhibits or activates alpha-galactosidase in human spleen homogenate | Potency, µM (top dose mostly 80 µM), for the others: at the highest dose activity change, negative = inhibition, actives largely listed as inhibitors | P06280 | human spleen homogenate, 4MU-alpha-Gal fluorescence, 40 min | 240,000 compounds, 0.008% hits;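 further: potency means the concentration at half of the fitted maximal effect; 0% = enzyme with vehicle and -100% = no enzyme basal signal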
#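 Human spleen homogenate (1 ug) as enzyme source, 4-methylumbelliferyl-alpha-D-galactopyranoside 1 mM final, citrate/phosphate pH 5.0 with 0.01% Tween-20. Compounds 40 min at 37C, NaOH/glycine stop; fluorescence Ex 365/Em 440, Hill-fit AC50.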
# HPGD block: inhibitors of human 15-hydroxyprostaglandin dehydrogenase (HPGD) | P15428 | purified HPGD, NADH fluorescence kinetic, PGE2 substrate | Potency, µM, for inactives: at the top dose activity change, negative = inhibition, actives largely listed as inhibitors | 150,000 compounds, 4.3% hits; active means well fitted inhibition curve with a large enough effect, not every such curve was filed as active; inconclusive means small, poorly fitted or top-dose-only effect, or another doubt; inactive means no such curve, though single readings can be large or run the other way; further: potency means the concentration at half of the fitted maximal effect
# Target sequence (P15428 whole entry, looked up): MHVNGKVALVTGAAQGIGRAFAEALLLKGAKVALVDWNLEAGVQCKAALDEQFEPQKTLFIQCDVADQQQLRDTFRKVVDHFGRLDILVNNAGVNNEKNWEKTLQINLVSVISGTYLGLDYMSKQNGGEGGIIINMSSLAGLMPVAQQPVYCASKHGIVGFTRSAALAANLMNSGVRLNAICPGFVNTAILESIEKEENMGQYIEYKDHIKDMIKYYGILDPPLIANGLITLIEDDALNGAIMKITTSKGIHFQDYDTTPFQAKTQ
#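 20 nM HPGD preincubated 15 min at room temperature with compound in 50 mM Tris-HCl pH 8, 0.01% Tween 20. Started with 1 mM NAD+ and 30 uM prostaglandin E2; NADH fluorescence (360/450 nm) read 5 times over 30-s intervals, last minus first.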
# GLA inh pH 4.5: blocks human alpha-galactosidase A at pH 4.5. P06280. purified enzyme, 4-MU-alpha-Gal fluorescence, pH 4.5. activity change, negative = inhibition, % at 105 µM. 230,000 tested, under 10 active;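 further: 0% = full activity with enzyme and -100% = basal without enzyme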
# Target sequence (P06280 whole entry, looked up): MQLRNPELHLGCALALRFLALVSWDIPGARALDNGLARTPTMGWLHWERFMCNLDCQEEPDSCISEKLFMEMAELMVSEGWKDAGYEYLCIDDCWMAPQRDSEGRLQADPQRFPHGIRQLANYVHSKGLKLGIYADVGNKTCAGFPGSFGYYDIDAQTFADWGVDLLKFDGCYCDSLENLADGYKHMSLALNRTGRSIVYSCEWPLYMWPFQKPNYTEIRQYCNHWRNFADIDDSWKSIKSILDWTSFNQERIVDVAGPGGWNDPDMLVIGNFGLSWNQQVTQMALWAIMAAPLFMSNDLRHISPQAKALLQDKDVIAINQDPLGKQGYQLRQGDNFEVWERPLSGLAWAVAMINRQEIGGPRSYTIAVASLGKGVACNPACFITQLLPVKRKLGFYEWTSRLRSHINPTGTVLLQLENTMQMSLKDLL
# ALDH1A1 inh: ALDH1A1 (human) enzyme inhibition; AID 1030; Purified ALDH1A1, NADH fluorescence, propionaldehyde substrate; 220,000 compounds, 7.3% hits; P00352; Potency, µM (series often up to 75.3 µM), for inactives: at the top dose activity, negative = inhibition, actives largely listed as inhibitors; active means well fitted inhibition curve with a large enough effect, not every such curve was filed as active; inconclusive means small, poorly fitted or top-dose-only effect, or another doubt; inactive means no such curve, though single readings can be large or run the other way;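 further: potency means the concentration at half of the fitted maximal effect; plate controls were no enzyme wells and a reference inhibitor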
# ALOX12 inhib: blocks human 12-lipoxygenase activity | AID 1452 | Potency, µM (top dose mostly 57.1 µM), without a hit: at the top dose activity change, negative = inhibition, usual class: inhibitors | 150,000 compounds, 0.12% hits | purified 12-hLO, xylenol orange hydroperoxide absorbance | P18054; further: potency means the concentration at half of the fitted maximal effect; nearly all actives have a fitted effect of over 55% in size
#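 Lipoxygenase turnover measured by absorbance at 573 and 405 nm after Fe-XO development. Human 12hLO 150 nM, arachidonate 40 uM, pH 7.0 Hepes buffer with detergent; 15 min compound preincubation, 30 min reaction.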
# PNC assembly inh: perinucleolar compartment assembly inhibition | activity change (PNC), negative = inhibition, % at 10 µM | 140,000 compounds, 3.1% hits | PC3M PTB-GFP, PNC prevalence imaging, 16 h; hits give low values | AID 2417;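 active means readout at or below -70, meaning at least 70% loss of cells showing the perinucleolar compartment, a nuclear body marking cancer cells; inconclusive means readout between -30 and a set limit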;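 further: plate controls were DMSO wells for no effect and camptothecin positive control wells for full effect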
#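 Read-out is percentage of cells bearing a perinucleolar compartment, from automated 20x imaging of fixed, Hoechst-stained PC3M PTB-GFP cells. Cells were seeded 4 h, then exposed 16 h to compound (23 nl of library stock) in duplicate plates.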
# * = called active by the depositor; ? = inconclusive; . = no result shown; [ ] = another dose, or the depositor's remark. Hits are enriched below; roughly 10% of the tested compounds scored in any of these assays. Unless noted, the call rests on the fitted dose curve; in most records, active means well fitted curve in the direction sought with a large enough effect; inconclusive means small, poorly fitted or top-dose-only effect, or another doubt; inactive means no such curve, though single readings can be large; an effect the other way counts as inactive or inconclusive. Unless noted, on the % scale 0 is the no-effect control and ±100 the full control effect.
SMILES,aGal spleen mod,HPGD block,GLA inh pH 4.5,ALDH1A1 inh,ALOX12 inhib,PNC assembly inh
CC(NS(=O)(=O)c1ccc(CCC(=O)NCC2CCCO2)cc1)c1ccccc1 (stereo not drawn),-2%,-9%,2,-1%,18%,12
CCO[C@@H]1OC(C(=O)NCc2ccccc2)=C[C@H](c2ccc3c(c2)OCO3)[C@H]1CCCO,9%,.,-6,14µM*,.,.
C=CCN=C(CC)C1=C(O)CCCC1=O,1%,.,4,0%,-7%,-109*
N#Cc1ccccc1S(=O)(=O)Nc1ccc2c(c1)C(=O)OC2,4%,.,-4,.,.,.
O=C(CSc1nnnn1-c1ccccc1)N1CCCc2ccccc21,-1%,-7%,-7,7.9µM*,4%,-5
Cc1ccc(S(=O)(=O)Cn2nnnc2C(CC(C)C)N2CCN(C(=O)c3ccco3)CC2)cc1 (stereo not drawn),3%,2%,-8,?,1%,-113*
CC(C)c1nnc(SCC(=O)NCCC2=CCCCC2)n1N,4%,16µM*,5,20µM*,0%,?
O=C(c1cc(N2C(=O)C3C4CCC(C4)C3C2=O)ccc1Cl)N1CCN(c2ccccc2F)CC1 (stereo not drawn),-3%,-3%,6,-2%,1%,-119*
O=C(CCc1nc2ccccc2[nH]c1=O)OCc1ccc(S(=O)(=O)N2CCOCC2)cc1,1%,-25%,-3,?,-3%,-15
Cc1ccc(S(=O)(=O)N/N=C/c2ccc(OC3CSC3)cc2)cc1,0%,-9%,4,-3%,-2%,-16
COC(=O)c1cc(NCc2ccc3c(c2)OCO3)ccc1N1CCOCC1,4%,-6%,-2,14µM*,-4%,35
Cc1ccc(NC(=O)C2CCN(S(=O)(=O)c3c(C)[nH]c(=O)[nH]c3=O)CC2)cc1,3%,-3%,-4,1%,2%,-98*
COc1ccc(OC)c(CCNC(=O)Cn2sc3nc(C)cc(C)c3c2=O)c1,4%,1.4µM*,5,2.5µM*,?,-9
CC1=C(C(=O)OC(C)C)C(c2cccs2)NC(=S)N1 (stereo not drawn),7%,-9%,-5,3.2µM*,-1%,?
CC(=O)O[C@H]1CSC[C@H]1NC(=O)c1ccccc1,3%,-15%,1,-10%,0%,?
FC(F)(F)c1nc(SCc2ccc(Cl)cc2)n[nH]1,.,-10%,.,14%[13.5 µM],-3%[11.4 µM],.
COc1ccc(C(C)=O)cc1CN(C)C,-4%,-4%,-2,8.9µM*,1%,-2
CCOC(=O)C1(CCOc2ccccc2)CCN(Cc2ccc(C)o2)CC1,-4%,.,2,18µM*,.,.
C/C=C/c1ccc(OCCOc2ccc(C=O)cc2)c(OC)c1,8%,25µM*,0,?,-2%,-4
O=C(NC(Cc1ccccc1)C(=O)O)/C(=C/c1ccc(F)cc1)NC(=O)c1ccccc1 (stereo not drawn),-7%,-10%,-3,22%,2%,-14
CCS(=O)(=O)Nc1ccc(-c2nnc(SCC(=O)c3ccc(NC(C)=O)c(OC)c3)o2)cc1,0%,0.79µM*,-9,4%,-2%,25
CCCCN(CCCC)C(=S)N/N=C/c1c(C)[nH]n(-c2ccccc2)c1=O,4%,-29%,2,5µM*,5%,44
COC(=O)CCC(C)C1CCC2C3C(O)C[C@@H]4CC(O)CC[C@@]4(C)C3CC(O)[C@]12C (stereo partly drawn),12%,-1%,-10,13%,2%,.
COc1ccc(NC(=O)Cn2nnc(C(=O)Nc3ccccc3C)c2N)cc1,-6%,.,-6,-4%,.,.
COc1ccccc1-c1ccc(=O)n(CC(=O)NC2CCc3ccccc32)n1 (stereo not drawn),-1%,.,3,-2%,.,.
SMILES,aGal spleen mod,HPGD block,GLA inh pH 4.5,ALDH1A1 inh,ALOX12 inhib,PNC assembly inh
CC(=C\c1ccccc1)/C=C1/SC(=O)N(CCCC(=O)Nc2ccc(C(=O)O)cc2)C1=O,-3%,.,-7,-13%,.,.
O=C(Nc1cccc(F)c1)N1CCCC2(CCNCC2)C1,-9%,-10%,.,16%,4%,.
CCCCn1c(=O)[nH]c2ccccc21,-3%,-2%,-6,8%,-3%,-1
O=C(NC(=S)N1CCOCC1)c1cc2ccccc2o1,1%,.,0,25µM*,.,.
CN(C(=O)CSc1ccccc1C(=O)O)C1CCCCC1,2%,-6%,6,3.2µM*,9%,32
Cc1ccc(OC2C(O)COC2/C=C/C#Cc2ccc(C(C)(C)C)cc2)cc1 (stereo not drawn),14%[17.5 µM],.,.,1%[13.5 µM],.,.
COc1cccc(NC(=O)C(=O)N/N=C/c2cc(C)n(-c3ccc(Cl)c(Cl)c3)c2C)c1,5%,?,1,?,-4%,-8
Cc1ccc(CCNC(=O)C2CCN(C(=O)c3sccc3-n3cccc3)CC2)cc1,7%,-3%,1,1µM*,-1%,16
Cc1ccc(CC(=O)NC(C)CCc2ccccc2)cc1 (stereo not drawn),-3%,-27%,1,-5%,-4%,?
CC1(C)CC(NC(=O)C23CCC(C)(/C(=N/O)C2)C3(C)C)CC(C)(C)N1 (stereo not drawn),9%,-9%,1,1%,3%,-118*
CCOC(=O)C1(CCCc2ccccc2)CCN(C(=O)C(C)n2cncn2)CC1 (stereo not drawn),-8%,.,4,7.1µM*,.,.
O=C(NCCCO)c1ccc2nc(-c3ccco3)c(-c3ccco3)nc2c1,7%,.,-11,?,.,.
Cc1ccc(C(=O)Nc2ccc(N3CCOCC3)nc2N2CCOCC2)cc1,8%,.,-5,?,.,.
CCOC(=O)C1(CCCc2ccccc2)CCN(C(=O)c2ocnc2C)CC1,-5%,.,-1,0.89µM*,.,.
Cc1cccc(-n2c(O)c(C=NC3CCS(=O)(=O)C3)c3ccccc3c2=O)c1 (stereo not drawn),4%,-28%,-1,16µM*,3%,-17
Cc1nc(N(C)C)c2sc(=S)n(Cc3ccccc3)c2n1,-4%,.,-7,6.3µM*,.,.
Oc1ccc(C2=Nn3c(nnc3-c3ccco3)SC2)cc1O,-1%,14µM*,6,8.9µM*,?,?
NC(=O)c1cc2cc(Cl)ccc2o/c1=N/NC(=O)c1cccs1,1%,.,-7,-7%,.,.
O=C(NC1CCCC1)c1cccc(Oc2ccccc2)c1,-6%,.,-8,4%,.,.
COC(=O)NC(/C(C(=O)OC)=C(\C)NCc1ccccc1)c1ccco1 (stereo not drawn),3%[17.5 µM],.,.,18%[13.5 µM],.,.
CCc1n[nH]c(=S)n1/N=C/c1cc(Br)c(O)c(OC)c1,5%,.,-5,.,.,.
